Hit rate of the full screen: of about 320,000 compounds, about 2,100 (0.66%) were called active. About 53% were inconclusive and are not listed. Calls come from the whole dose curve; as a rule, active = well fitted inhibition curve with a large enough effect in the signal ratio, with a control signal flat (not every such curve was filed as active); inconclusive = small, poorly fitted or top-dose-only effect, or effect the other way, or a change in a side signal; inactive = flat fitted curve, though single readings scatter; the % refers to the signal ratio. For the sample, actives were picked, then their nearest neighbours and some compounds at random.

The values that follow come from PubChem BioAssay AID2685 (National Center for Advancing Translational Sciences (NCATS), 2010).
Potency is the fitted concentration of half-maximal effect.

The test can be described thus: qHTS Assay for Lipid Storage Modulators in Drosophila S3 Cells.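 For cell number change: cells counted by Cell Tracker Red CMTPX staining in the red channel.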 For lipid storage change, negative = inhibition: % is set by controls: 0 for no effect and ±100 for the full control effect. The conditions noted are these: BODIPY lipid droplet fluorescence, 18-24 h, cells fed with added oleic acid; cell number change: measured here: cell count max response; series mostly up to 46.1 µM; lipid storage change, negative = inhibition: at the top concentration. In a few lines: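 Drosophila S3 cells got compounds at several concentrations plus oleic acid (400 uM solution). Laser-scanning cytometry with 488 nm excitation read lipid droplets at 500-530 nm and cells at 575-640 nm. Percent activity was relative to 20 uM Triacsin C.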
In general terms: In qHTS, concentration-response curves come from the screen itself.
Regarding `O=c1oc(-c2cccs2)nc2scc(-c3cccs3)c12`, the Potency was 14.6 µM (active) and the cell number change is -10.7%. For `Cc1cccc(Nc2nc(N)nc(CN3CCN(c4ccc(F)cc4)CC3)n2)c1`, the “lipid storage change, negative = inhibition” value is 13.2% (inactive) and the cell number change was -18.7%.

Consider `O=C1CCCc2ccccc2N1Cc1ccc(Cl)cc1`, for which the “lipid storage change, negative = inhibition” value is -16.9% (inactive) and the cell number change was -1.32%.

`Cc1csc(NC(=O)CSc2nc(C(C)C)nc3ccccc23)n1`: the Potency was 7.31 µM (active) and the cell number change was 6.52%. As for `CCCCNC(=O)C1CCN(S(=O)(=O)c2c(C)noc2/C=C\c2ccc(OC)cc2)CC1`, the cell number change was 0.864% and the lipid storage change, negative = inhibition is -15.3% [at 9.22 µM] (inactive). The corresponding values for `CC1CN(C/C(=N\O)C23CC4CC(CC(C4)C2)C3)CC(C)O1` (configuration not stated) are -15.5% and -1.17% (inactive). The corresponding values for `O=C(Nc1ccc(Cl)cc1)C1C2CCC3C(CCC21)C3(Cl)Cl` (configuration not stated) are -4.94% and 14.4% (inactive).

For the compound `c1ccc(CCCNCC2COc3ccccc3O2)cc1` (configuration not stated), the “lipid storage change, negative = inhibition” value is 10.6% (inactive) and the cell number change was 19.8%. For `Cc1ccc(NC2OC(CO)C(O)C2O)cc1[N+](=O)[O-]` (configuration not stated), the “lipid storage change, negative = inhibition” value is -8.08% (inactive) and the cell number change stood at -2.09%. In the case of `CN(C(=O)COC(=O)CCc1nc2ccccc2c(=O)[nH]1)C1CCS(=O)(=O)C1` (configuration not stated), the “lipid storage change, negative = inhibition” value is -17.9% (inactive) and the cell number change is -1.94%.

`C=CCSc1nc(=O)n2ccccc2n1`: the “lipid storage change, negative = inhibition” value is 7.71% (inactive). On to `N#Cc1c(-c2ccc3c(c2)OCO3)cc[nH]c1=O`, for which the “lipid storage change, negative = inhibition” value was 14.1% (inactive) and the cell number change was 17.2%. For the compound `CCOC(=O)c1[nH]c(C)c(C(=O)OCCN2C(=O)c3ccccc3C2=O)c1C`, the “lipid storage change, negative = inhibition” value is 7.23% (inactive) and the cell number change is -20.4%. Take `CC1CCc2cc(F)ccc2N1C(=O)CSc1nnc2c(n1)[nH]c1ccc(F)cc12` (configuration not stated): the call was inactive and the cell number change came out at -17.4%.

In the case of `COc1ccc(CCNC(=O)C2CCN(C(=O)c3ccc(Br)cc3)CC2)cc1`, the Potency was 5.8 µM (active) and the cell number change is -9.49%. Regarding `O=C(COC(=O)Cc1n[nH]c(=O)c2ccccc12)Nc1ccc(Cl)cc1F`, the “lipid storage change, negative = inhibition” value was 4.92% (inactive) and the cell number change is -2.17%.

Regarding `NC(=O)c1nsc(C(=O)N(Cc2ccco2)C(C(=O)NCc2ccc(F)cc2)c2ccc(O)cc2)c1N` (configuration not stated), the call was inactive.

`NC(=NCc1ccco1)NC(=O)c1ccccc1`: the Potency was 20.6 µM (active) and the cell number change is 21.8%. Consider `CC1(C)c2ssc(=S)c2-c2ccccc2N1C(=O)c1ccco1`, for which the Potency was 8.2 µM (active) and the cell number change came out at 1.38%. On to `O=C(O)CC(C(=O)Nc1ccc(F)cc1)C1CCCO1` (configuration not stated), for which the “lipid storage change, negative = inhibition” value was -20.6% (inactive) and the cell number change is -13.3%. As to `COC(=O)[C@H](CCSC)NC(=O)Nc1ccc(C(C)=O)cc1`, the result was inactive and the cell number change came out at 0.814%. Regarding `CCOC(=S)SCC(=O)Nc1nc(-c2ccccc2)cs1`, the Potency was 23.1 µM (active) and the cell number change is -22.6%.

Consider `O=[N+]([O-])c1ccc(N2CCCC2)nc1N1CCCC1`, for which the “lipid storage change, negative = inhibition” value was -1.16% (inactive) and the cell number change is 16.9%. On to `Nc1ncc(-c2nnnn2-c2ccc(Cl)cc2)c(-c2ccc(Cl)cc2)n1`, for which the “lipid storage change, negative = inhibition” value is -8.48% (inactive) and the cell number change worked out at 22.6%.

Consider `CCCn1nc(C(=O)N2CCc3ccccc3C2)c2ccccc2c1=O`, for which the call was inactive and the cell number change was -8.58%. With `COc1ccc(NS(=O)(=O)c2ccc(NC(C)=O)cc2)c(OC)c1`, the “lipid storage change, negative = inhibition” value is 5.93% (inactive) and the cell number change was determined as 0.633%. In the case of `Cn1c2c(c(=O)n(C)c1=O)C(NC(=O)c1ccco1)(C(F)(F)F)C(=O)N2` (configuration not stated), the “lipid storage change, negative = inhibition” value is 9.46% (inactive) and the cell number change was 6.96%. As for `CCC(C)C(=O)Nc1ccc(OC)cc1OC` (configuration not stated), the Potency was 23.1 µM (active) and the cell number change is 17.4%. Consider `COCCn1c(SCC(=O)NCCc2ccc(OC)c(OC)c2)nc2c([nH]c3ccccc32)c1=O`, for which the “lipid storage change, negative = inhibition” value was 5.55% (inactive) and the cell number change was found to be 5.96%.

As for `COc1ccc2c(c1)CCc1c(C(=O)NCc3ccc(Cl)cc3)noc1-2`, the “lipid storage change, negative = inhibition” value was -2.21% (inactive) and the cell number change is 3.58%.

On to `O=C(CN1CCN(S(=O)(=O)c2ccccc2[N+](=O)[O-])CC1)Nc1ccc(N2CCOCC2)cc1`, for which the “lipid storage change, negative = inhibition” value is 17.1% (inactive) and the cell number change was 26.6%. In the case of `COc1ccccc1N1CCN(CC(C)N(C(=O)C2CCCCC2)c2ccccn2)CC1` (configuration not stated), the “lipid storage change, negative = inhibition” value is 12.2% (inactive) and the cell number change is 9.42%.

With `CCOc1ccccc1OCC(=O)NN1Cc2ccccc2C1=N`, the result was inactive. Consider `CCC1=NN2C(=N)/C(=C/c3ccc(OS(=O)(=O)c4ccccc4)c(OC)c3)C(=O)N=C2S1`, for which the Potency is 1.84 µM (active) and the cell number change was found to be 4.58%. Consider `O=C(Nc1cccc(C(=O)O)c1)/C(=C\c1ccco1)NC(=O)c1ccccc1`, for which the “lipid storage change, negative = inhibition” value is -5.58% (inactive) and the cell number change was determined as 13%. In the case of `Cc1c(C(=O)NCCN(C)C)oc2ccc(S(=O)(=O)N3CCCC3)cc12`, the Potency is 0.116 µM (active) and the cell number change was 13.1%. As for `Cc1cc(NC(=O)c2ocnc2C)no1`, the compound was classed as inactive and the cell number change came to -15.2%. Turning to `CC(C)NC(=O)C(Cc1ccccc1)N1C(=O)c2ccccc2C1=O` (configuration not stated), the “lipid storage change, negative = inhibition” value is 0.505% (inactive) and the cell number change was -13.7%.

As for `CCOCCCNC(=O)c1cc2c(=O)n3cccc(C)c3nc2s1`, the “lipid storage change, negative = inhibition” value is 15.3% (inactive) and the cell number change is 22%.

`COc1cccc(N2C(=NC(=O)CCC3CCCC3)SC3CS(=O)(=O)CC32)c1` (configuration not stated): the Potency was 11.6 µM (active) and the cell number change amounted to 4.89%.

Regarding `Oc1ccc(Br)cc1-c1cc(-c2ccccc2Cl)[nH]n1`, the “lipid storage change, negative = inhibition” value was -22.2% (inactive) and the cell number change was -23.2%. In the case of `CCCCc1ccc(NC(=O)CSc2nc(=O)n(CCN3CCOCC3)c3c2CCC3)cc1`, the outcome was inactive and the cell number change is 7.1%.

With `C=CCC(Nc1ccccc1)c1ccc(OC)c(OC)c1` (configuration not stated), the “lipid storage change, negative = inhibition” value was 16.3% (inactive) and the cell number change is 7.9%.

For the compound `CCOC(=O)[C@H]1[C@H]2COc3cc(OC)ccc3[C@@H]2N2C(=O)c3cc(OC)ccc3NC(=O)[C@@]12C`, the “lipid storage change, negative = inhibition” value is 12% (inactive) and the cell number change turned out to be -12.2%. `COc1ccc2c(c1)sc1nc(=O)ccn12`: the “lipid storage change, negative = inhibition” value is -19.5% (inactive) and the cell number change was 21.5%.
